# Measurements from the supplement of paper PMC10670038.
# Structures can show the parent of a compound that is named as a salt. ± gives the standard deviation of the averaged measurements. In all, about 2,000 compounds were measured (“relative cell viability vs DMSO, compound alone”: median about 1.1, lowest 2% from about 0.29 on). Only a selection was taken, and the lowest values are over-represented in it overall.
# Tested on: TE10
# Assay: relative cell viability vs DMSO, compound alone (fraction); TE10 is an esophageal squamous carcinoma line; higher = less cytotoxic
# Details: 2 µM; 48 h
# Procedure: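 TE10 ESCC cells (1,000/well, 384-well plates) were treated with Selleck bioactive library compounds at 2 uM alone for 48 h. Viability was read by CellTiter-Glo and expressed relative to DMSO wells. Two technical replicates (A, B).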
row,Structure (SMILES),relative cell viability
1,CC[C@@H](C)Nc1cc(C(=O)N[C@H]2C[C@H]3CC[C@@H](C2)N3c2ccc(C(=O)C3CC3)cn2)c(C)cc1C(N)=O,0.449 ± 0.023
2,O=C(O)c1cc(/N=N/c2ccc(S(=O)(=O)Nc3ccccn3)cc2)ccc1O [Sulfasalazine],1.04 ± 0.026
3,CCc1nc(-c2cccc(C)c2)c(-c2ccnc(NC(=O)c3ccccc3)c2)s1,1.0779 ± 0.0008
4,Cc1ccc([N+](=O)[O-])cc1S(=O)(=O)N(C)/N=C/c1cnc2ccc(Br)cn12,0.287 ± 0.012
5,COc1cc(C(C)=O)ccc1O [Apocynin],1.07 ± 0.059
6,CCCCOc1c(C(=O)c2c(F)cc(C)cc2F)c[nH]c2nncc1-2,0.904 ± 0.014
7,CCOC(=O)CCNc1cc(N2CCc3ccccc3CC2)nc(-c2ccccn2)n1,0.957 ± 0.1
8,CNC[C@@H](O)c1ccc(O)c(O)c1 [L-Adrenaline],1.06 ± 0.028
9,COCC[n+]1c2c(n(Cc3cnccn3)c1C)C(=O)c1ccccc1C2=O [YM155 (Sepantronium Bromide)],0.0556 ± 0.0047
10,CC1(C)S[C@@H]2[C@H](NC(=O)[C@H](NC(=O)N3CCNC3=O)c3ccccc3)C(=O)N2[C@H]1C(=O)O [Azlocillin sodium salt],1.09 ± 0.026
11,CC(C)(OCc1nn(Cc2ccccc2)c2ccccc12)C(=O)O [Bindarit],1.1 ± 0.053
12,C=C[C@]1(C)C[C@@H](OC(=O)CS[C@@H]2C[C@H]3CC[C@@H](C2)N3C)[C@]2(C)[C@H](C)CC[C@]3(CCC(=O)[C@H]32)[C@@H](C)[C@@H]1O [Retapamulin],1.29 ± 0.028
13,CCC[C@@H]1C[C@@H](C(=O)N[C@@H]([C@H]2O[C@H](SC)[C@H](O)[C@@H](O)[C@H]2O)[C@@H](C)O)N(C)C1 [Lincomycin HCl],1.12 ± 0.073
14,CCC(=O)Nc1cccc(Oc2nc(Nc3ccc(N4CCN(C)CC4)cc3OC)ncc2Cl)c1,1.16 ± 0.059
15,Clc1ccc(Nc2nnc(Cc3ccncc3)c3ccccc23)cc1 [Vatalanib (PTK787) 2HCl],1.16 ± 0.022
16,Cc1[nH]c2ccccc2c1CCNC(=O)c1cccs1,1.08 ± 0.069
17,CN(C)Cc1ccc(S(=O)(=O)n2ccc(/C=C/C(=O)NO)c2)cc1 [Resminostat],0.908 ± 0.028
18,Cc1[nH]c2ccccc2c1CCNCc1ccc(/C=C/C(=O)NO)cc1 [Panobinostat (LBH589)],0.0672 ± 0.00084
19,COc1ccc(-c2coc3cc(O)ccc3c2=O)cc1 [Formononetin],0.901 ± 0.044
20,O=C(O)c1ccc(C=C2SC(=S)N(c3cccc(C(F)(F)F)c3)C2=O)cc1,1.04 ± 0.026
21,O=C(CCCN1CC=C(n2c(=O)[nH]c3ccccc32)CC1)c1ccc(F)cc1 [Droperidol],1.08 ± 0.044
22,Cc1ccc(S(=O)(=O)c2ccc([N+](=O)[O-])o2)cc1,0.286 ± 0.0092
23,NC(=O)N/N=C/c1ccc([N+](=O)[O-])o1 [Nitrofural],1.02 ± 0.057

row,Structure (SMILES),relative cell viability
1,COc1ccc(/C=C/C(=O)C2(C(=O)/C=C/c3ccc(OC)c(OC)c3)CCCCC2)cc1OC,0.726 ± 0.088
2,Cc1c(F)cc(C(=O)NC2CC2)cc1-c1ccc(C(=O)NCC(C)(C)C)cn1,0.959 ± 0.18
3,Cc1c(Nc2ncccc2C(=O)O)cccc1C(F)(F)F [Flunixin Meglumin],0.994 ± 0.028
4,COc1cc2c(cc1OC)CN(CCc1ccc(NC(=O)c3cccc4c(=O)c5cccc(OC)c5[nH]c34)cc1)CC2,1.03 ± 0.056
5,CNCCc1ccccn1 [Betahistine 2HCl],0.903 ± 0.18
6,COC1=CC(=O)C[C@@H](C)[C@]12Oc1c(Cl)c(OC)cc(OC)c1C2=O [Griseofulvin],1.12 ± 0.06
7,O[C@@H](COc1cccc2ncccc12)CN1CCN(C2c3ccccc3[C@@H]3[C@H](c4ccccc42)C3(F)F)CC1 (stereo partly specified),1.14 ± 0.082
8,CCn1c(N)c(C(=O)NC)c(=O)c2ccc(C#CC(C)(O)COC)nc21 (stereo unspecified),0.979 ± 0.17
9,CN(Cc1cnc2nc(N)nc(N)c2n1)c1ccc(C(=O)N[C@@H](CCC(=O)O)C(=O)O)cc1 [Methotrexate],0.143 ± 0.0081
10,Cc1nc(=O)c2cc(CN(C)c3ccc(C(=O)N[C@@H](CCC(=O)O)C(=O)O)s3)ccc2[nH]1 [Raltitrexed],1.07 ± 0.086
11,C#CCC(Cc1cnc2nc(N)nc(N)c2n1)c1ccc(C(=O)N[C@@H](CCC(=O)O)C(=O)O)cc1 (stereo partly specified) [Pralatrexate],0.1336 ± 0.00088
12,CC(C)c1cnn2c(NCc3ccccc3)cc(NCCCCCCN)nc12,1.08 ± 0.063
13,CNC(=O)CN1CCC(Oc2cc3c(Nc4cccc(Cl)c4F)ncnc3cc2OC)CC1 [AZD8931 (Sapitinib)],1.21 ± 0.015
14,Cc1c(C(N)=O)cc([N+](=O)[O-])cc1[N+](=O)[O-] [Dinitolmide],1.0978 ± 0.00018
15,Cc1ccccc1C(C(=O)NC1CCCCC1)N(C(=O)Cn1ccnc1C)c1cccc(F)c1 (stereo unspecified),0.989 ± 0.22
16,CCCCCCCCCCCCCCCC[N+](C)(C)C [Cetrimonium Bromide (CTAB)],1.05 ± 0.039
17,CC1=NN(c2ccc(C(=O)O)cc2)C(=O)C1=Cc1ccc(-c2cc(C)c(C)cc2[N+](=O)[O-])o1,1.04 ± 0.022
18,Nc1nc(CC(=O)Nc2ccc(CCNC[C@H](O)c3ccccc3)cc2)cs1 [Mirabegron],0.954 ± 0.11
19,NC(=O)c1cccc(-c2cccc(OC(=O)NC3CCCCC3)c2)c1,1.17 ± 0.024
20,CC#CC(=O)Nc1ccc2ncnc(Nc3cccc(Br)c3)c2c1,0.773 ± 0.043
21,CN(C)c1ccc(C(=C2C=CC(=[N+](C)C)C=C2)c2ccc(N(C)C)cc2)cc1 [Crystal Violet],0.278 ± 0.006
22,CN(C)C(=O)c1cc2cnc(Nc3ccc(N4CCNCC4)cn3)nc2n1C1CCCC1,1.147 ± 0.008
23,Nc1c(CC(=O)O)cccc1C(=O)c1ccc(Br)cc1 [Bromfenac Sodium],1.09 ± 0.046
